Consider 27 molecules from the supplement of paper PMC4840960.

Counter-ions that a name gives are not always drawn. ± gives the standard deviation of the averaged measurements.

The first assay has as its system E18 rat cortical neuron-glia co-culture. The experiment in a line: fiber score / MBP score (myelination specific beyond OL differentiation) (ratio); higher = more myelination-specific MBP alignment. As to conditions: 1 µM; treatment time: 8 days (DIV5-DIV13). In short, it runs like this:
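Reported values are fiber score (continuous MBP fiber length per Olig2+ nucleus) divided by MBP score (thresholded MBP area × intensity per Olig2+ nucleus). They come from primary E18 rat cortical co-cultures treated with library compounds at 1 or 5 µM in myelination medium from DIV5 to DIV13, then fixed in 4 % paraformaldehyde, immunostained for MBP and Olig2 with DAPI, and analysed over four 10X fields per well in duplicate wells.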
For `Cc1ncc2n1-c1ccc(Cl)cc1C(c1ccccc1F)=NC2` [Midazolam], the “fiber score / MBP score” value came out at 0.908. Same read-out and setting: the value for `CN1[C@@H]2CC[C@H]1C[C@@H](OC(=O)[C@H](CO)c1ccccc1)C2` [Hyoscyamine] was 0.631; that for `C[C@]12CCC(=O)C=C1CC[C@@H]1[C@@H]2CC[C@@]2(C)[C@H]1CC[C@]2(C)O` [Methyltestosterone] was 0.609; that for `COc1cc([C@@H]2c3cc4c(cc3[C@H](O)[C@H]3COC(=O)[C@H]23)OCO4)cc(OC)c1OC` [Podophyllotoxin] was 0.393.

Consider `COc1ccc2[nH]cc(CCN)c2c1` [5-Methoxytryptamine], for which the “fiber score / MBP score” value was found to be 0.779. On the same count and under the same terms, next, `CNC(=O)Oc1ccc2c(c1)[C@]1(C)CCN(C)[C@@H]1N2C` [Physostigmine]: 0.593; `CCN(CC)CCOC(=O)C(O)(c1ccccc1)c1ccccc1` [Benactyzine]: 1.18. Turning to `NCCc1ccccn1` [2-(2-aminoethyl)pyridine], the “fiber score / MBP score” value stood at 0.847. Same read-out and setting: the value for `C[C@H]1CCC[C@H](O)CCCCCc2cc(O)cc(O)c2C(=O)O1` [Zeranol] was 0.788.

Turning to `CNC1=Nc2ccc(Cl)cc2C(c2ccccc2)=[N+]([O-])C1` [Chlordiazepoxide], the “fiber score / MBP score” value stood at 0.994.

For `CN1CC[C@]23CCCC[C@H]2[C@H]1Cc1ccc(O)cc13` [Levorphanol], the “fiber score / MBP score” value turned out to be 0.869. With `CC(C)CC(N(C)C)C1(c2ccc(Cl)cc2)CCC1` (centres undefined) [Sibutramine], the “fiber score / MBP score” value worked out at 0.819 ± 0.34.

Staying with this assay, now noted: 5 µM; treatment time: 8 days (DIV5-DIV13).
Turning to `CC(C)(O)[C@@H]1[C@H]2OC(=O)[C@@H]1[C@]1(O)C[C@H]3O[C@]34C(=O)O[C@H]2[C@]14C` [Picrotin], the “fiber score / MBP score” value is 0.797. Same read-out and setting: the value for `COc1ccc(C(CN(C)C)C2(O)CCCCC2)cc1` (centres undefined) [Venlafaxine] was 1.02; that for `CCOC(=O)c1cncn1[C@H](C)c1ccccc1` [Etomidate] was 0.987 ± 0.1; that for `COc1cccc(C2(O)CCCCC2CN(C)C)c1` (centres undefined) [Tramadol] was 0.749. In the case of `c1ccc(Cn2ccnc2)cc1` [1-Benzylimidazole], the “fiber score / MBP score” value stood at 0.942. For the molecule `O=C1CN=C(c2ccccc2)c2cc([N+](=O)[O-])ccc2N1` [Nitrazepam], the “fiber score / MBP score” value is 0.996. Still for that read-out and setting: next, `CCCC(C)(COC(N)=O)COC(=O)NC(C)C` (centres undefined) [Carisoprodol]: 0.796; `CN1[C@@H]2C[C@@H](OC(=O)[C@H](CO)c3ccccc3)C[C@H]1[C@@H]1O[C@@H]12` [Scopolamine hydrobromide]: 0.821. Same read-out and setting: the value for `Oc1cc2c(cc1O)[C@H]1c3ccccc3CN[C@@H]1CC2` (racemic) [Dihydrexidine] was 3.38; that for `N=C(NCc1ccc(Cl)cc1)SCCCc1c[nH]cn1` [Clobenpropit] was 0.822; that for `O=C1CC[C@@]2(O)[C@H]3Cc4ccc(O)c5c4[C@@]2(CCN3CC2CC2)[C@H]1O5` [Naltrexone] was 0.956. Turning to `COc1cc(N)c(Cl)cc1C(=O)NC1CN2CCC1CC2` (centres undefined) [Zacopride], the “fiber score / MBP score” value came out at 0.884. Still for that read-out and setting: next, `c1cncc([C@@H]2CCCN2)c1` [Nornicotine]: 0.836; `CCCN1C[C@H](CSC)C[C@@H]2c3cccc4[nH]cc(c34)C[C@H]21` [Pergolide]: 0.278; `CN1CC[C@@H](c2ccc(F)cc2)[C@H](COc2ccc3c(c2)OCO3)C1` [N-Methylparoxetine]: 0.379. On the same count and under the same terms, next, `Cc1ncc2n1-c1ccc(Cl)cc1C(c1ccccc1F)=NC2` [Midazolam]: 1.88; `CN1[C@@H]2CC[C@H]1C[C@@H](OC(=O)[C@H](CO)c1ccccc1)C2` [Hyoscyamine]: 0.692; `C[C@]12CCC(=O)C=C1CC[C@@H]1[C@@H]2CC[C@@]2(C)[C@H]1CC[C@]2(C)O` [Methyltestosterone]: 0.755.

As for `COc1cc([C@@H]2c3cc4c(cc3[C@H](O)[C@H]3COC(=O)[C@H]23)OCO4)cc(OC)c1OC` [Podophyllotoxin], the “fiber score / MBP score” value came to 0.31.

On to `COc1ccc2[nH]cc(CCN)c2c1` [5-Methoxytryptamine], for which the “fiber score / MBP score” value was determined as 0.737. Same read-out and setting: the value for `CNC(=O)Oc1ccc2c(c1)[C@]1(C)CCN(C)[C@@H]1N2C` [Physostigmine] was 0.703. Same read-out and setting: the value for `CCN(CC)CCOC(=O)C(O)(c1ccccc1)c1ccccc1` [Benactyzine] was 1.2; that for `NCCc1ccccn1` [2-(2-aminoethyl)pyridine] was 0.699; that for `C[C@H]1CCC[C@H](O)CCCCCc2cc(O)cc(O)c2C(=O)O1` [Zeranol] was 0.876. For `CNC1=Nc2ccc(Cl)cc2C(c2ccccc2)=[N+]([O-])C1` [Chlordiazepoxide], the “fiber score / MBP score” value was 0.605.

On to `CN1CC[C@]23CCCC[C@H]2[C@H]1Cc1ccc(O)cc13` [Levorphanol], for which the “fiber score / MBP score” value amounted to 0.735.

For `CC(C)CC(N(C)C)C1(c2ccc(Cl)cc2)CCC1` (centres undefined) [Sibutramine], the “fiber score / MBP score” value was 1.02 ± 0.064.
